According to PubChem BioAssay (Tox21):
Results filed as inconclusive are left out. The source made the active and inactive calls. Unless noted, calls follow the shape of the dose curve; as a rule, active = well fitted curve in the direction sought with a large enough effect in the repeat runs; inconclusive = weak or mixed curves; inactive = no such curve, though single readings can be large; an effect the other way counts as inactive or inconclusive.

Experiments:
[1] = qHTS assay to identify small molecule agonists of the RXR signaling pathway - cell viability counter screen (AID 1159529); also: series mostly up to about 77 µM; nearly all actives have a fitted effect of over 50% in size
In short: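 CellTiter-Glo luminescence gave viability in the wells also read for beta-lactamase. Cells (RXR-alpha-UAS-bla HEK 293T, 2% charcoal-stripped FBS medium) had 5 hr plating, then 16 hr compound exposure at 37 C; tetraoctyl ammonium bromide served as positive control.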

[2] = qHTS assay to identify small molecule antagonists of the retinoid acid receptor (RAR) signaling pathway - cell viability counter screen (AID 1159551); also: nearly all actives have a fitted effect of over 35% in size
In short: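 In this counter screen, the RARE-luciferase line C3RL4 was exposed for 6 h at 37 C and 5% CO2 to compounds with retinol at 1 uM final. Cellular ATP, read by luminescence, served as the viability measure.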

[3] = qHTS assay to identify small molecule antagonists of the retinoic acid receptor (RAR) signaling pathway (AID 1159552; also: nearly all actives have a fitted effect of over 50% in size)
In short: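 Luminescent RARE reporter read-out in C3RL4 cells: 6 hr co-treatment at 37 C of test compounds with retinol at 1 uM final. Cells plated overnight beforehand; luciferase reagent incubated 30 min at room temperature before reading.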

[4] = qHTS assay to identify small molecule antagonists of the estrogen related receptor (ERR) signaling pathway from Tox21 library - cell viability counter screen (AID 1224834); also: nearly all actives have a fitted effect of over 30% in size
In short: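 Counter screen run in ERR cells (2,000 cells/well): cells pre-incubated 6 h, then treated with compounds for 17.5 h at 37 C. Fluorescence was read 30 min after CellTiter-Fluor addition.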

[5] = biological target: Luciferin 4-monooxygenase (Photinus pyralis) (UniProt P08659); assay: qHTS assay to identify small molecule inhibitors of firefly luciferase (AID 1224835); also: nearly all actives have a fitted effect of over 25% in size; also: potency is read from the fitted curve at half-maximal effect
In short: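 Inhibition of purified Photinus luciferase is measured by luminescence. Substrate levels (D-luciferin, ATP) sit at their KM values. Each compound is tested in a concentration series.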

[6] = qHTS assay to identify small molecule agonists of the constitutive androstane receptor (CAR) signaling pathway - cell viability counter screen (AID 1224836); also: series mostly up to about 92 µM; nearly all actives have a fitted effect of over 45% in size
In short: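 Cell viability multiplexed with the CAR agonist screen: CellTiter-Fluor fluorescence after 23 hr at 37 C. HepG2-CYP2B6-hCAR cells got compounds at 15 concentrations with PK11195 at 0.75 uM final.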

[7] = qHTS assay to identify small molecule antagonists of the constitutive androstane receptor (CAR) signaling pathway - cell viability counter screen (AID 1224837); also: series mostly up to about 92 µM; nearly all actives have a fitted effect of over 45% in size
In short: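 CITCO at 50 nM final was added alongside compounds (15 concentrations) to double-stable hCAR/CYP2B6-2.2kb HepG2 cells. Following 23 hr at 37 C, cell viability was quantified by CellTiter-Fluor fluorescence intensity.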

[8] = biological target: Nuclear receptor subfamily 1 group I member 3 (Homo sapiens) (UniProt Q14994); assay: qHTS assay to identify small molecule antagonists of the constitutive androstane receptor (CAR) signaling pathway (AID 1224838); also: nearly all actives have a fitted effect of over 40% in size
In short: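 Inhibition of CITCO-driven (50 nM final) CYP2B6 reporter expression is measured in HepG2 cells stably carrying hCAR. Fifteen compound concentrations are applied for 24 h at 37 C, followed by luciferase luminescence.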

[9] = biological target: Nuclear receptor subfamily 1 group I member 3 (Homo sapiens) (UniProt Q14994); assay: qHTS assay to identify small molecule agonists of the constitutive androstane receptor (CAR) signaling pathway (AID 1224839); also: nearly all actives have a fitted effect of over 15% in size; also: potency is read from the fitted curve at half-maximal effect; as to activation: series mostly up to about 92 µM
In short: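 Luminescent ONE-Glo read-out after 24 hr, 37 C exposure of double-stable HepG2-CYP2B6-hCAR reporter cells to a 15-point compound series, in the presence of 0.75 uM PK11195 (final).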

[10] = qHTS assay to identify small molecule antagonists of the estrogen related receptor signaling pathway with the pleiotropic PPARgamma coactivator (PGC) from Tox21 10K library (AID 1224841; call rule not given here; also: series mostly up to about 92 µM; actives are mostly falling curves and most rising ones were filed inactive; nearly all actives have a fitted effect of over 50% in size)
In short: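 One-Glo luminescence, measured after half an hour at room temperature, quantified reporter output of PGC/ERR cells. These had been plated at 2,000 per well, incubated 6 h, dosed with compounds in DMSO, then kept 18 h at 37 C.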

[11] = qHTS assay to identify small molecule agonists of the estrogen related receptor signaling pathway with the pleiotropic PPARgamma coactivator (PGC) from Tox21 10K library (AID 1224842); also: nearly all actives have a fitted effect of over 15% in size; also: potency is read from the fitted curve at half-maximal effect
In short: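 Luminescence from One-Glo (30 min, room temperature) measured after PGC/ERR cells had 18 h at 37 C with pinned compound (23 nL in DMSO). Cells had been seeded at 2,000 per well and pre-incubated 6 h.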

[12] = biological target: Thyrotropin receptor (Homo sapiens) (UniProt P16473); assay: qHTS assay to identify small molecule agonists of the thyroid stimulating hormone receptor (TSHR) signaling pathway (AID 1224843; calls by dose curve; also: nearly all actives have a fitted effect of over 45% in size)
In short: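 A cell-based cAMP HTRF format was run in TSHR-transfected HEK293 cells, 800 per well. Treatment: 30 min, room temperature. Detection: 1 h with labelled cAMP and anti-cAMP cryptate. Concentration-response over 15 points, three replicates.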

[13] = qHTS assay to identify small molecule agonists of the retinoic acid receptor (RAR) signaling pathway (AID 1159553); also: potency is read from the fitted curve at half-maximal effect
In short: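 In this cell-based screen, 1,000 C3RL4 cells per well were cultured overnight, dosed with test chemicals in DMSO for 6 hr, and assessed for RARE luciferase luminescence.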

[14] = qHTS assay to identify small molecule antagonists of the estrogen related receptor signaling pathway with the pleiotropic PPARgamma coactivator (PGC) from Tox21 10K library - cell viability counter screen (AID 1224840; active = well fitted cell-killing curve with a large enough effect in the repeat runs, not every such curve was filed as active; also: nearly all actives have a fitted effect of over 40% in size)
In short: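 Readout: fluorescence intensity from CellTiter-Fluor after 30 min at 37 C/5% CO2. Preceded by 17.5 h treatment of PGC/ERR cells with DMSO-dissolved compounds, added 6 h post-seeding.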

[15] = qHTS assay to identify small molecule antagonists of the estrogen related receptor (ERR) signaling pathway - cell viability counter screen (AID 1224818); also: series mostly up to about 46 µM
In short: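 Viability of ERR cells, CellTiter-Fluor fluorescence; 17.5 h compound exposure at 37 C, DMSO vehicle; 30 min reagent incubation at 37 C/5% CO2.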

[16] = qHTS assay to identify small molecule antagonists of the estrogen related receptor (ERR) signaling pathway (AID 1224819;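 also: luminescence from an ERR-driven luciferase reporter measured with One-Glo reagent; series mostly up to about 46 µM; nearly all actives have a fitted effect of over 50% in size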)
In short: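 Seed ERR cells 2,000/well; rest 6 h at 37 C/5% CO2; pin compounds in DMSO; incubate 18 h at 37 C; add One-Glo; wait 30 min at room temperature; measure luminescence.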

[17] = qHTS assay to identify small molecule agonists of the estrogen related receptor (ERR) signaling pathway (AID 1224820)
In short: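 Following a 6 h settling period, 2,000 ERR cells per well receive DMSO-dissolved compounds by pin tool and incubate 18 h at 37 C; agonist activity is scored from One-Glo luminescence read 30 min post-addition.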

[18] = test system: estrogen-related receptor alpha (ERRalpha) with PGC-1alpha coactivator, human; assay: qHTS assay to identify small molecule antagonists of the estrogen related receptor signaling pathway with the pleiotropic PPARgamma coactivator (PGC) (AID 1224821; calls by dose curve)
In short: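 Screening used NTP's PGC/ERR cells, dosed via pin tool with compound in DMSO alongside positive and negative controls. After 18 h at 37 C, One-Glo reagent sat 30 min at room temperature before luminescence detection.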

[19] = qHTS assay to identify small molecule agonists of the estrogen related receptor signaling pathway with the pleiotropic PPARgamma coactivator (PGC) (AID 1224823)
In short: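 In this quantitative high-throughput screen, an 18 h, 37 C treatment of PGC/ERR cells with compounds in DMSO preceded a One-Glo luminescence read taken after 30 min at room temperature.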
% is scaled to controls: 0 for no effect and ±100 for the full control effect.

Sequence of Thyrotropin receptor (Homo sapiens) (P16473 whole entry, looked up): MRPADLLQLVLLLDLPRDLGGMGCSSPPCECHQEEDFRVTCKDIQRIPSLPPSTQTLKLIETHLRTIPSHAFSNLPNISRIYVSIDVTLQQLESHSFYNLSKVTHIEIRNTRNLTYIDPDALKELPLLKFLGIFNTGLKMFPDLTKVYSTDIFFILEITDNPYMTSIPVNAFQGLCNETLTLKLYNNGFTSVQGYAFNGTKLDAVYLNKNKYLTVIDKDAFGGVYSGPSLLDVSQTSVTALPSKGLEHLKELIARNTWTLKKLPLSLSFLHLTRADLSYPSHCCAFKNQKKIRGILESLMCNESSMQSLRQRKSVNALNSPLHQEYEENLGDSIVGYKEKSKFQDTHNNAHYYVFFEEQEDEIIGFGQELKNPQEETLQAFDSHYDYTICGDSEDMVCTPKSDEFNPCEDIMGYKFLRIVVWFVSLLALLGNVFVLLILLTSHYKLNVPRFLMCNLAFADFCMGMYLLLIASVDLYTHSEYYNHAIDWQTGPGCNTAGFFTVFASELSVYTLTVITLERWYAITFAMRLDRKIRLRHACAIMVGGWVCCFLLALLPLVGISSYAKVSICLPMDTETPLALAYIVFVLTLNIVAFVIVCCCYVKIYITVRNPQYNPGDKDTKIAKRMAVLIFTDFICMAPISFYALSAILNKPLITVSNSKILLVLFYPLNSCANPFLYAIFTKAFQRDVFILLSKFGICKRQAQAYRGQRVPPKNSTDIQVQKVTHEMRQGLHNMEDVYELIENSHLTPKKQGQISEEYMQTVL
Sequence of Luciferin 4-monooxygenase (Photinus pyralis) (P08659 whole entry, looked up): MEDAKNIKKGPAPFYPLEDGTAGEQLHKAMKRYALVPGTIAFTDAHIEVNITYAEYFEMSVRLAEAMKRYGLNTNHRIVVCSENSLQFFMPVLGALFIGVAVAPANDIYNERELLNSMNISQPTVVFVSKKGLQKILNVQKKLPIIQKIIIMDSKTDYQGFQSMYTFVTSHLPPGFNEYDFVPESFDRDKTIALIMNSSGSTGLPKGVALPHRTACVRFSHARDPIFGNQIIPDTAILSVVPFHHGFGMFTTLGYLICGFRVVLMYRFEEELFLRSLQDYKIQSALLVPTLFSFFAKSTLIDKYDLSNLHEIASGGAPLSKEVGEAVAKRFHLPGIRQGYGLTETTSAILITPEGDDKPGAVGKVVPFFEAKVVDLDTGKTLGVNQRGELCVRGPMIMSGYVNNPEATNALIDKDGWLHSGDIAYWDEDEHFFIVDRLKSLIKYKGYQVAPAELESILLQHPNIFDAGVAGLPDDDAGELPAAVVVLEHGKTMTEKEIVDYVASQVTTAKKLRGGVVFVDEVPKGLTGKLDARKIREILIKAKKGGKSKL
Sequence of Nuclear receptor subfamily 1 group I member 3 (Homo sapiens) (Q14994 whole entry, looked up): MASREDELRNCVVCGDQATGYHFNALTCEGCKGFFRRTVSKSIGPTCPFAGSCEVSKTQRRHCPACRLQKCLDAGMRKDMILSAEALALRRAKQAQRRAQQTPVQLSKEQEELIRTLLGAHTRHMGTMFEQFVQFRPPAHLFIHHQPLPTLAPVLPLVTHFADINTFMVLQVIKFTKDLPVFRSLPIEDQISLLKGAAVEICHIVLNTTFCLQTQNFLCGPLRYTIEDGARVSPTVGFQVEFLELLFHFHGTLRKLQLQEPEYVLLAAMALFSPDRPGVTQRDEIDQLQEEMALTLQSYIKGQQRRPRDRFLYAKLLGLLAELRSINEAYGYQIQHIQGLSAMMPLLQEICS

CC(CN)CCCN (stereo unspecified)
inactive: Potency [1] | Potency [2] | Potency [3] | Potency [4] | Potency [5] | Potency [6] | Potency [7] | Potency [8] | Potency [9] | Potency [10] | Potency [11] | Potency [12]

CCCCCC(CO)CCC (stereo unspecified)
inactive: Potency [1] | Potency [2] | Potency [3] | Potency [13] | Potency [4] | Potency [5] | Potency [6] | Potency [7] | Potency [10] | Potency [11] | Potency [12]

CN1CCN(C2=Nc3ccccc3Sc3ccc(Cl)cc32)CC1
inactive: Potency [1] | Potency [2] | Potency [3] | Potency [13] | Potency [4] | Potency [6] | Potency [7] | Potency [8] | Potency [14] | Potency [10] | Potency [11] | Potency [12]

FC(F)(F)C(F)(F)C(F)(F)C(F)(F)C(F)(F)C(F)(F)CCI
inactive: Potency [1] | Potency [2] | Potency [3] | Potency [13] | Potency [4] | Potency [6] | Potency [7] | Potency [8] | Potency [12]

CC(=O)c1ccc2c(c1)[C@H](NC(=O)c1ccc(F)cc1)[C@@H](O)C(C)(C)O2
inactive: Potency [1] | Potency [2] | Potency [3] | Potency [13] | Potency [5] | Potency [6] | Potency [8] | Potency [9] | Potency [12]

C=C(C)C(=O)OCCOc1ccccc1
active: Potency [5] 35.6 µM
inactive: Potency [1] | Potency [2] | Potency [3] | Potency [4] | Potency [6] | Potency [7] | Potency [8] | Potency [10] | Potency [11]

CC(=O)N(O)CCCCCNC(=O)CCC(=O)N(O)CCCCCNC(=O)CCC(=O)N(O)CCCCCN
inactive: Potency [1] | Potency [2] | Potency [3] | Potency [13] | Potency [5] | Potency [6] | Potency [7] | Potency [11] | Potency [12]

CCN1CCC[C@H]1CNC(=O)c1c(OC)ccc(Br)c1OC
inactive: Potency [1] | Potency [2] | Potency [3] | Potency [13] | Potency [4] | Potency [5] | Potency [6] | Potency [7] | Potency [14] | Potency [12]

C=C(C)C(=O)OC(C)C
inactive: Potency [1] | Potency [2] | Potency [3] | Potency [4] | Potency [5] | Potency [6] | Potency [7] | Potency [9] | Potency [14] | Potency [12]

O=C(O)Cc1cc(I)c(Oc2ccc(O)c(I)c2)c(I)c1
inactive: Potency [1] | Potency [2] | Potency [3] | Potency [13] | Potency [4] | Potency [6] | Potency [7] | Potency [8] | Potency [14] | Potency [11] | Potency [12]

CCCCCOC(=O)c1ccc(O)cc1
inactive: Potency [1] | Potency [2] | Potency [3] | Potency [6] | Potency [7] | Potency [8] | Potency [10] | Potency [12]
active: Potency [13] 1.23 µM | Potency [5] 36 µM | Potency [9] 55.1 µM | Potency [11] 27.6 µM

OCCC1CCCCN1 (stereo unspecified)
inactive: Potency [1] | Potency [2] | Potency [3] | Potency [13] | Potency [4] | Potency [5] | Potency [6] | Potency [7] | Potency [14] | Potency [12]

CCN(CCO)CCCC(C)Nc1ccnc2cc(Cl)ccc12 (stereo unspecified)
inactive: activity change, negative = cytotoxicity [1] -6.26% [at 6.97 µM] | activity change, negative = cytotoxicity [2] 0.797% [at 8.39 µM] | activity, negative = inhibition [3] -1.6% [at 8.39 µM] | activation [13] 0.716% [at 8.36 µM] | viability change, negative = cytotoxic [4] -2.66% [at 8.39 µM] | viability change, negative = cytotoxic [6] -11% [at 8.39 µM] | activity change, negative = cytotoxicity [7] -10.3% [at 8.39 µM] | activation [12] -1.08% [at 8.39 µM]

CN1CCC(=C2c3ccccc3C=Cc3ccccc32)CC1
inactive: Potency [1] | Potency [2] | Potency [13] | outcome [15] | outcome [16] | outcome [17] | outcome [18] | outcome [19] | Potency [4] | Potency [5] | Potency [6] | Potency [7] | Potency [8] | Potency [9] | Potency [14] | Potency [10] | Potency [11] | Potency [12]

CCCCCCCC/C=C\CCCCCCCC(N)=O
inactive: Potency [1] | Potency [2] | Potency [13] | Potency [4] | Potency [5] | Potency [6] | Potency [7] | Potency [8] | Potency [9] | Potency [14] | Potency [10] | Potency [11] | Potency [12]

CC(C)CCCC(C)CCO (stereo unspecified)
inactive: Potency [1] | Potency [2] | Potency [3] | Potency [4] | Potency [5] | Potency [6] | Potency [7] | Potency [8] | Potency [14] | Potency [12]

Cn1c(NCCN(CCO)CCCc2ccc([N+](=O)[O-])cc2)cc(=O)n(C)c1=O
inactive: Potency [1] | Potency [2] | Potency [4] | Potency [5] | Potency [6] | Potency [7] | Potency [14] | Potency [10] | Potency [11] | Potency [12]

CC(=O)[C@@]1(O)CC[C@H]2[C@@H]3C[C@H](C)C4=CC(=O)CC[C@]4(C)[C@H]3CC[C@@]21C
inactive: Potency [1] | Potency [2] | Potency [4] | Potency [5] | Potency [6] | Potency [7] | Potency [8] | Potency [14] | Potency [11] | Potency [12]
active: Potency [9] 21.1 µM

CC(=O)N(CC(=O)N(C)C)c1ccccc1
inactive: Potency [1] | Potency [2] | Potency [4] | Potency [5] | Potency [6] | Potency [7] | Potency [8] | Potency [14] | Potency [10] | Potency [11] | Potency [12]
